Reference: the supplement of paper PMC10849652
About 7,900 targets were measured; listed, in parts, are those with a hit and a random draw of the rest. About 0.6% of all pairs of compound and target were hits. Values without a mark were called inactive.

How the values were obtained:
Experiment in all cases: log2 fold change, soluble protein after heating vs DMSO (PISA); higher = thermal stabilisation; K562 cells, 10 uM, 30 min; active = over 0.2 and 3.5 SD of the protein, either way, in both replicates (recomputed)
[1] = compound: NC(=O)Nc1cc(-c2cccc(F)c2)sc1C(=O)N[C@H]1CCCNC1
Outline: (§1)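 For each measurement, 10 μM compound was applied for 30 min to K562 cells at 2×10^6 cells/mL. Aliquots were heated for 3 min across 48°C-58°C, pooled, and extracted in PBS with 0.5% NP-40 at 4°C; the supernatant after 21,000xg for 90 min was soluble protein. This was quantified by TMTpro 16plex LC-MS/MS with channel sums equalised, and thermal stability was reported relative to control samples from duplicates, on a log2 fold-change scale.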

[2] = compound: NC(=O)c1cnc(N[C@@H]2CCCC[C@@H]2N)nc1Nc1cccc(-n2nccn2)c1
Outline: as §1

[3] = compound: NC1(c2ccc(-c3nc4ccn5c(=O)[nH]nc5c4cc3-c3ccccc3)cc2)CCC1
Outline: as §1

[4] = compound: NCC(=O)Nc1ccc(-n2nc(C(F)(F)F)cc2-c2ccc3c(ccc4ccccc43)c2)cc1
Outline: as §1

entinostat = compound: Nc1ccccc1NC(=O)c1ccc(CNC(=O)OCc2cccnc2)cc1 [entinostat]
Outline: as §1

vorinostat = compound: O=C(CCCCCCC(=O)Nc1ccccc1)NO [vorinostat]
Outline: as §1

citarinostat = compound: O=C(CCCCCCNC(=O)c1cnc(N(c2ccccc2)c2ccccc2Cl)nc1)NO [citarinostat]
Outline: as §1

silmitasertib = compound: O=C(O)c1ccc2c(c1)nc(Nc1cccc(Cl)c1)c1ccncc12 [silmitasertib]
Outline: as §1

[5] = compound: O=C1NC(=O)C(c2cnc3ccccn23)=C1c1cn2c3c(cc(F)cc13)CN(C(=O)N1CCCCC1)CC2
Outline: as §1

[6] = compound: c1cc(OCCN2CCCCC2)cc(-c2n[nH]c3ccc(-c4nnc[nH]4)cc23)c1
Outline: as §1

entospletinib = compound: c1cn2cc(-c3ccc4cn[nH]c4c3)nc(Nc3ccc(N4CCOCC4)cc3)c2n1 [entospletinib]
Outline: as §1

Sequence of UniProt O14929 (O14929 whole entry, looked up): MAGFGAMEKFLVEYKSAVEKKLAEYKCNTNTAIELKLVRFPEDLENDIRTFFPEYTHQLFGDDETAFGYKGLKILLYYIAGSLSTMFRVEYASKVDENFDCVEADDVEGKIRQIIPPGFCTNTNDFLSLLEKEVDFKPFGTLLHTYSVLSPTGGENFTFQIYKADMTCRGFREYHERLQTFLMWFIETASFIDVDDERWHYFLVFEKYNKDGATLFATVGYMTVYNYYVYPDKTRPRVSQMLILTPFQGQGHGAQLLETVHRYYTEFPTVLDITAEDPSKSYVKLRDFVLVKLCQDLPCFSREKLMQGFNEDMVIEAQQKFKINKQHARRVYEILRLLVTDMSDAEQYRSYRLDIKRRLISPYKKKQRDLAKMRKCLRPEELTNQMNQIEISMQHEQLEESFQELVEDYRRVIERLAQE
Sequence of UniProt O14976 (O14976 whole entry, looked up): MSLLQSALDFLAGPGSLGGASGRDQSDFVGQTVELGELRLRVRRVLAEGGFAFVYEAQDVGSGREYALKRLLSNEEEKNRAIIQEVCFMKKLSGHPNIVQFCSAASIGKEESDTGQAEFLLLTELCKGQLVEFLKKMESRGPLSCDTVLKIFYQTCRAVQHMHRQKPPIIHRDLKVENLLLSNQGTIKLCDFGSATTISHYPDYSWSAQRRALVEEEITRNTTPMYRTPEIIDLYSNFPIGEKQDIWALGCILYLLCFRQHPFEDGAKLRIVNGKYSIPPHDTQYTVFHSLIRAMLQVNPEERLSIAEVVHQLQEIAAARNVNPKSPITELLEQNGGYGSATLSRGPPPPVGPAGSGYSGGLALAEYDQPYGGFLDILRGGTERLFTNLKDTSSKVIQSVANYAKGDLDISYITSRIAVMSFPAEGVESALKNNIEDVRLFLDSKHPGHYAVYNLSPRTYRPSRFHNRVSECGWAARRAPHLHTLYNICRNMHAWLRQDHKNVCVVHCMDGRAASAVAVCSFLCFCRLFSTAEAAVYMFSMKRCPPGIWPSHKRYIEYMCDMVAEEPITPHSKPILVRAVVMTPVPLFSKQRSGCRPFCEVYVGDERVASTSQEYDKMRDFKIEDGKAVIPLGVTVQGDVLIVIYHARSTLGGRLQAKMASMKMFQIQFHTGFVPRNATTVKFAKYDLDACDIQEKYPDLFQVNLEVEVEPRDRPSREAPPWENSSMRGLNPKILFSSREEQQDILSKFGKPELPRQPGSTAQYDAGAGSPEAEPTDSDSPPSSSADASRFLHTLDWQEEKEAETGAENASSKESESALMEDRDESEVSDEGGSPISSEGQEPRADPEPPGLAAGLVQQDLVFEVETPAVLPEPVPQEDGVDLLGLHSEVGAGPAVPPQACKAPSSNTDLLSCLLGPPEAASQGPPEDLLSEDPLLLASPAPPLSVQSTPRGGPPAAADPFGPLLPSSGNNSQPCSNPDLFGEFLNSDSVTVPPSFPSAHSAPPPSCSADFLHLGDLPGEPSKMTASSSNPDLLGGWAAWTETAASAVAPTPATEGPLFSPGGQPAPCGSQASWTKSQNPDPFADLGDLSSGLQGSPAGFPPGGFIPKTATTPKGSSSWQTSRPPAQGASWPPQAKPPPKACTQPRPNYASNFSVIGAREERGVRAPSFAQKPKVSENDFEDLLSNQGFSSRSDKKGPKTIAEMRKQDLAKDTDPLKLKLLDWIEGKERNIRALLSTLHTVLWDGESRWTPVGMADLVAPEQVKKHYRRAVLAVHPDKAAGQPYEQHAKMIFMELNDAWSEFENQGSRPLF
Sequence of UniProt P22570 (P22570 whole entry, looked up): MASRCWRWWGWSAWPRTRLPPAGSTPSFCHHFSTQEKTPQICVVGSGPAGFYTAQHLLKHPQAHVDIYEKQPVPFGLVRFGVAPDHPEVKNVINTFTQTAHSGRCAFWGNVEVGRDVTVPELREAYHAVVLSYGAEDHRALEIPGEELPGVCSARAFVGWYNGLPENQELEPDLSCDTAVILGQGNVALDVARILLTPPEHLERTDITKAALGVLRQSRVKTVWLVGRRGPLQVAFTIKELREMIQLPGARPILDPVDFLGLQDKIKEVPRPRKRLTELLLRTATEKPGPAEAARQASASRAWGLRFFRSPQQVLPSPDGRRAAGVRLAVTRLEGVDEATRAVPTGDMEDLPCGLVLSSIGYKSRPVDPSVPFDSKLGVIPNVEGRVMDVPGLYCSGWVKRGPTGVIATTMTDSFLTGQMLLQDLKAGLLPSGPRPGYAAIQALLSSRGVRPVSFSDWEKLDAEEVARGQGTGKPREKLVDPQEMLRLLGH
Sequence of UniProt P36969 (P36969 whole entry, looked up): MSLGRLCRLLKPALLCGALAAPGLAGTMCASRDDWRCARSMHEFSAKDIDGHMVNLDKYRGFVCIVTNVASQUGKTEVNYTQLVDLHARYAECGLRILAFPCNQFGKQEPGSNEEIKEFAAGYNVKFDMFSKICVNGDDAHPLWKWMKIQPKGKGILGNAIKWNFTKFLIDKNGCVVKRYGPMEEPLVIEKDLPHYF
Sequence of UniProt Q92947 (Q92947 whole entry, looked up): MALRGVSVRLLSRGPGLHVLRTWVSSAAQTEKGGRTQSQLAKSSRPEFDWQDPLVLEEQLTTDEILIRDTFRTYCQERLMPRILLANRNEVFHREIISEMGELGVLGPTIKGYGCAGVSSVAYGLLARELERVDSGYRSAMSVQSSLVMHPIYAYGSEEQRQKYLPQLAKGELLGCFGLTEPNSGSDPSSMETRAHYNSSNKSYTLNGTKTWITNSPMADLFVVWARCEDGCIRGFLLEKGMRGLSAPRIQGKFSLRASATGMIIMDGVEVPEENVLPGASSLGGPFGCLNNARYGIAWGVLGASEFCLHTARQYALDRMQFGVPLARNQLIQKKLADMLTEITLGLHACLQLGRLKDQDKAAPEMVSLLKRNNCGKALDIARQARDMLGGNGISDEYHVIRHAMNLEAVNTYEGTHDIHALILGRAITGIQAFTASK
Sequence of UniProt Q86VS8 (Q86VS8 whole entry, looked up): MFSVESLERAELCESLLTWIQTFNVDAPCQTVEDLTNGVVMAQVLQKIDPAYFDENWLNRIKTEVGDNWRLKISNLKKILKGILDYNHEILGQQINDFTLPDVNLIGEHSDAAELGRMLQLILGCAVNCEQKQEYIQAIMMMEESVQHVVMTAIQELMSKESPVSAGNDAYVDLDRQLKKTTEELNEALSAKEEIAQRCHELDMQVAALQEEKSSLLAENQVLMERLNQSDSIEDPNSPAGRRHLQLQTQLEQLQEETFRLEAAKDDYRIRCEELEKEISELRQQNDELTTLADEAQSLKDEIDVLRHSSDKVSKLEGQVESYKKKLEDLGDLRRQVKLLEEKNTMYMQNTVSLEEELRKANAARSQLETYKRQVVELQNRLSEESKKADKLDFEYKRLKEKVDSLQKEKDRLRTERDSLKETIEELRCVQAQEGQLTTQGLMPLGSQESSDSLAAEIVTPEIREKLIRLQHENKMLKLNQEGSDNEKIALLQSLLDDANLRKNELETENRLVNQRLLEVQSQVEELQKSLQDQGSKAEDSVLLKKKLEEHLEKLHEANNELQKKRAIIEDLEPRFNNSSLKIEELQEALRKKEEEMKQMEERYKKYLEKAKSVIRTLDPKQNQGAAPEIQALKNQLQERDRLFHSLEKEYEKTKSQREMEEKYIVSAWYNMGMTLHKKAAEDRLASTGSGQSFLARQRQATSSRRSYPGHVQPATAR
Sequence of UniProt P29084 (P29084 whole entry, looked up): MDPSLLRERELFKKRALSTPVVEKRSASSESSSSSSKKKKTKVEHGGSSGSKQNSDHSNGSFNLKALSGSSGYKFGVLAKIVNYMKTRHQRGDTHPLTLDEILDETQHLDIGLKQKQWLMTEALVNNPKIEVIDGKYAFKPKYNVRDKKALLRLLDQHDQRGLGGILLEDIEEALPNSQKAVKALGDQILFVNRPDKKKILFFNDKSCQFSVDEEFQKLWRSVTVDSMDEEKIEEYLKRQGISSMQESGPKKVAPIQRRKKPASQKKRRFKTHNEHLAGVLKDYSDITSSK
Sequence of UniProt Q70Z53 (Q70Z53 whole entry, looked up): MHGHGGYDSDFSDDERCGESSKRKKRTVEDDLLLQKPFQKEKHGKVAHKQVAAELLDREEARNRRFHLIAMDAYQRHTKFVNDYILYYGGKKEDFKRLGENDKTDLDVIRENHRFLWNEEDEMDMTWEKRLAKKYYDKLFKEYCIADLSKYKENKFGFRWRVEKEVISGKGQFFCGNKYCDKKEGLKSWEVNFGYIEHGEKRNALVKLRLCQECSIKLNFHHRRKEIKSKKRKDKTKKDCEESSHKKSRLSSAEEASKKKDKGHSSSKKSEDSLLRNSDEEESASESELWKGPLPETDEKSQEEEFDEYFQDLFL
Sequence of UniProt P31150 (P31150 whole entry, looked up): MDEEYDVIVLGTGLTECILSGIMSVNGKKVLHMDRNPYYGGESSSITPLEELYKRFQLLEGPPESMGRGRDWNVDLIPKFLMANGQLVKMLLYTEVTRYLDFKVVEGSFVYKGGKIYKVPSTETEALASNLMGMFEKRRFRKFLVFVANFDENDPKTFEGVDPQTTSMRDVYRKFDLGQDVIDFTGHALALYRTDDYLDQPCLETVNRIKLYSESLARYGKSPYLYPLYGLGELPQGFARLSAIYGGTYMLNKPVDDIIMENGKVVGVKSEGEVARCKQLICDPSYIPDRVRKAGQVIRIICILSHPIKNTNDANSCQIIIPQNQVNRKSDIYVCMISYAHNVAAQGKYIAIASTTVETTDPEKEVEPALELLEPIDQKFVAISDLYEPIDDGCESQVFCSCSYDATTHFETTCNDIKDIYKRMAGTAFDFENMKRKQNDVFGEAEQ
Sequence of UniProt O00165 (O00165 whole entry, looked up): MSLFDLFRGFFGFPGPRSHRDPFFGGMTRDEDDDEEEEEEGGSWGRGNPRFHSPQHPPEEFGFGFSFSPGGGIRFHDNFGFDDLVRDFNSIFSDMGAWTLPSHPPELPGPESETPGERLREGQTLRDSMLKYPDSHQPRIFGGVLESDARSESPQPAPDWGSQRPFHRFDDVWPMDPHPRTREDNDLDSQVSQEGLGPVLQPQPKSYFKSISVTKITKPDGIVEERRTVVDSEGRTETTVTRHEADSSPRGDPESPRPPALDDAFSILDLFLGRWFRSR

Row | Target | log2 fold change [1] | log2 fold change [2] | log2 fold change [3] | log2 fold change [4] | log2 fold change (entinostat) | log2 fold change (vorinostat) | log2 fold change (citarinostat) | log2 fold change (silmitasertib) | log2 fold change [5] | log2 fold change [6] | log2 fold change (entospletinib)
1 | GPX4 (UniProt P36969) | -0.006 | 0.079 | -0.052 | 0.032 | -0.107 | -0.082 | -0.391 (active) | 0.004 | -0.006 | -0.049 | 0.02
2 | HSD17B12 (UniProt Q53GQ0) | -0.031 | 0.005 | -0.049 | 0.066 | -0.02 | -0.014 | 0.14 | 0.037 | -0.146 | -0.082 | -0.015
3 | FECH isoform 2 (UniProt P22830) | -0.031 | 0.171 | 0.288 | 0.021 | -0.01 | -0.228 | -0.031 | -0.035 | 0 | 0.38 | 0.471
4 | HECTD1 (UniProt Q9ULT8) | -0.036 | -0.087 | -0.017 | -0.01 | 0.042 | 0.06 | 0.123 | 0.075 | -0.027 | -0.17 | -0.057
5 | GTF3C5 isoform 3 (UniProt Q9Y5Q8) | -0.028 | 0.211 | -0.054 | -0.051 | 0.046 | 0.072 | -0.074 | -0.034 | 0.042 | 0.013 | 0.226
6 | GYG1 (UniProt P46976) | 0.012 | -0.017 | 0.075 | 0.134 | -0.019 | -0.056 | -0.011 | 0.049 | 0.037 | -0.057 | 0.643 (active)
7 | HAX1 (UniProt O00165) | -0.106 | -0.165 | -0.174 | -0.06 | 0.021 | 0.115 | -0.019 | -0.032 | 0.036 | -0.074 | 0.028
8 | GTF2E2 (UniProt P29084) | -0.097 | -0.052 | -0.048 | -0.048 | 0.025 | 0.093 | 0.093 | 0.085 | 0.054 | -0.067 | -0.011
9 | FDXR isoform 7 (UniProt P22570) | -0.03 | -0.044 | -0.083 | -0.082 | -0.006 | 0.084 | 0.031 | -0.034 | -0.197 | -0.11 | -0.032
10 | GCDH (UniProt Q92947) | 0.015 | 0.031 | 0.052 | 0.006 | -0.002 | 0.103 | 0.025 | -0.05 | -0.019 | 0.009 | -0.026
11 | HAT1 (UniProt O14929) | 0.002 | 0.006 | -0.076 | 0.01 | 0.053 | 0.001 | 0.071 | 0.052 | -0.055 | -0.016 | -0.021
12 | HNRNPH1 (UniProt P31943) | 0.052 | -0.023 | -0.075 | -0.059 | 0.118 | 0.168 | 0.09 | 0.024 | -0.105 | -0.074 | 0.108
13 | HOOK3 (UniProt Q86VS8) | 0.05 | -0.077 | -0.079 | -0.081 | 0.063 | 0.056 | -0.022 | 0.101 | -0.049 | -0.05 | 0.025
14 | GMEB2 (UniProt Q9UKD1) | -0.039 | -0.079 | 0.056 | -0.119 | 0.064 | 0.063 | 0.086 | 0.044 | -0.194 | -0.037 | 0.072
15 | GDI1 (UniProt P31150) | -0.018 | -0.066 | -0.051 | -0.04 | -0.016 | 0.022 | 0.014 | -0.012 | -0.037 | -0.04 | 0.032
16 | HSPA8 (UniProt E9PK54) | 0.015 | 0.023 | -0.071 | -0.136 | 0.061 | -0.064 | 0.068 | 0.028 | 0.093 | -0.027 | -0.212
17 | GALNT1 (UniProt Q10472) | -0.016 | -0.012 | -0.068 | -0.016 | -0.027 | 0.067 | 0.011 | -0.007 | -0.121 | 0.046 | 0.01
18 | FRA10AC1 isoform 3 (UniProt Q70Z53) | -0.069 | 0.114 | -0.121 | -0.077 | 0.019 | 0.065 | 0.08 | 0.129 | -0.091 | -0.232 | -0.003
19 | GAK (UniProt O14976) | 1.52 | 0.465 | 0.145 | 1.4 | -0.072 | -0.01 | -0.244 | 0.607 | 0.236 | 0.687 | 0.371
20 | GTF2A1 (UniProt P52655) | -0.029 | 0.249 | 0.01 | 0.093 | -0.116 | -0.031 | -0.035 | 0.004 | -0.028 | 0.016 | 0.051
